ALOX15B inhib – blocks human 15-lipoxygenase 2 activity; 0.56% of 110,000 active; purified 15hLO-2, xylenol orange hydroperoxide absorbance; Potency, µM (highest dose often 57.1 µM), usual class: inhibitors; O15296; AID 881; also: nearly all actives have a fitted effect of over 60% in size
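Enzyme 50 nM, AA 45 uM, 25 mM Hepes pH 7.5 + 0.01% Triton X-100; cpd preinc 15 min RT, rxn 90 min RT; stop/detect with 200 uM XO + 300 uM Fe(II) in 50 mM H2SO4, 30 min; A573/A405.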
IMPase inh – IMPase inhibition in cells; inhibition (IP1 accumulation), % at 46.1 µM; 120,000 tested, under 10 active; CHO-M1 cells, IP1 accumulation, HTRF TR-FRET ratio; P97697; active = well fitted curve in the direction sought with a large enough effect in the signal ratio, not every such curve was filed as active; inconclusive = small, poorly fitted or top-dose-only effect, or a change in a side signal; inactive = no such curve, though single readings can be large or run the other way; the % refers to the signal ratio;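 also: cells stimulated with carbachol in lithium chloride buffer; higher means more IMPase inhibition seen as more IP1 and lower FRET ratio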
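Carbachol-driven Gq signalling in CHO-M1 cells (2000/well) generates IP1. Compounds that block IMPase raise IP1 and so reduce the FRET signal from Eu-anti-IP1 and d2-IP1 after a 10 min room-temperature lysis.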
12-hLO inh – 12-hLO (ALOX12) enzyme inhibition. 0.12% of 150,000 active. Potency, µM (doses to about 57.1 µM), most hits filed as inhibitors. purified 12-hLO, xylenol orange hydroperoxide absorbance. AID 1452. P18054; also: nearly all actives have a fitted effect of over 55% in size
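150 nM 12hLO, 25 mM Hepes pH 7.0 + 0.01% Triton X-100; cpd preinc 15 min RT; 40 uM arachidonic acid, 30 min RT; Fe-XO 30 min; A573/A405 ratio as read-out.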
HPGD block – HPGD (human) dehydrogenase inhibition; AID 894; 4.3% of 150,000 active; purified HPGD, NADH fluorescence kinetic, PGE2 substrate; P15428; Potency, µM, most hits filed as inhibitors; active = well fitted inhibition curve with a large enough effect, not every such curve was filed as active; inconclusive = small, poorly fitted or top-dose-only effect, or another doubt; inactive = no such curve, though single readings can be large or run the other way
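20 nM HPGD preincubated 15 min at room temperature with compound in 50 mM Tris-HCl pH 8, 0.01% Tween 20. Started with 1 mM NAD+ and 30 uM prostaglandin E2; NADH fluorescence (360/450 nm) read 5 times over 30-s intervals, last minus first.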
IMPase Li inh – cell-permeable IMPase inhibitors with lithium potentiation | CHO-M1 cells, IP1 TR-FRET (IP-One), carbachol + lithium | Potency, µM (highest dose often 59.4 µM), most hits filed as inhibitors | 0.35% of 210,000 active | AID 1457;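 also: IP1 builds up when IMPase is blocked and the TR-FRET signal falls; nearly all actives have a fitted effect of over 50% in size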
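Lithium-sensitised IP1 accumulation assay; M1-expressing CHO cells treated 30 min at 37C with compound. Competitive antibody detection by time-resolved FRET followed a 10 min room-temperature lysis step.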
PNC assembly inh – perinucleolar compartment assembly inhibition | activity change (PNC), negative = inhibition, % at 10 µM | 3.1% of 140,000 active | PC3M PTB-GFP, PNC prevalence imaging, 16 h; active compounds read low;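 active = readout at or below -70, meaning at least 70% loss of cells showing the perinucleolar compartment, a nuclear body marking cancer cells; inconclusive = readout between -30 and a set limit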
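Compounds are pinned in duplicate onto adhered PC3M cells stably expressing GFP-tagged PTB and incubated 16 h at 37 C. Cells are then fixed, nuclei stained with Hoechst, and PNC-positive cells counted.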
Numbers stand for hits; . = inactive; ? = inconclusive; / = no result given; [ ] = dose if it differs, or a comment. In the library only some 5.3% were active in any assay of this set; here they are far more common. Unless noted, calls follow the shape of the dose curve; as a rule, active = well fitted curve in the direction sought with a large enough effect; inconclusive = small, poorly fitted or top-dose-only effect, or another doubt; inactive = no such curve, though single readings can be large; an effect the other way counts as inactive or inconclusive.

SMILES | ALOX15B inhib | IMPase inh | 12-hLO inh | HPGD block | IMPase Li inh | PNC assembly inh
CC(=O)NC(=S)Nc1ccc([N+](=O)[O-])cc1C | / | / | / | / | . | /
C=CCN=c1scc(-c2ccccc2)n1/N=C/c1ccccn1 | / | . | . | . | . | -106
CCn1c(=O)cc(SCC(=O)NCc2ccc(C)o2)c2ccccc21 | . | . | . | 28µM | . | .
CCCCCCCCCS(=O)(=O)N/N=C/c1cccc([N+](=O)[O-])c1 | . | . | . | 20µM | . | ?
CCOc1ccc(S(=O)(=O)Nc2ccc(O)c(Sc3ncn[nH]3)c2)cc1 | / | . | . | . | . | .
Cn1cccc1C(=O)N1CCC2(CCCN(c3ncccn3)C2)CC1 | . | / | . | . | . | /
Cc1cccc2cc(CN(CC3CCCO3)C(=S)NCc3ccco3)c(=O)[nH]c12 (stereo not drawn) | / | / | . | . | . | .
Cc1cccc(C)c1-n1c(C)cc(/C=N/NC(N)=S)c1C | 20µM | . | ? | . | . | .
CCN(CC)CCCN1C(=O)C(O)=C(C(=O)c2cc3ccccc3o2)C1c1ccccn1 (stereo not drawn) | . | ? | . | . | 13µM | .
Cc1ccc(S(=O)(=O)/N=C2/C=C(Sc3ncn[nH]3)C(=O)c3ccccc32)c(C)c1 | / | / | ? | 1.4µM | . | .
C[C@@H]1NC(=O)c2cc([N+](=O)[O-])cc(I)c2NCC[C@@H](C(N)=O)NC(=O)[C@H](CC(N)=O)NC1=O | / | / | . | . | . | -103
Cc1ccc(-c2n[nH]c(=S)n2/N=C/c2ccc(C)o2)cc1 | / | . | . | 12.6µM | . | .
COc1ccccc1C(=O)N(c1ccc(C)cc1)S(=O)(=O)c1ccc(Cl)cc1 | / | . | / | / | / | /
Cc1cc(C)c(OCC(=O)Nc2nnc(-c3ccco3)o2)c(C)c1 | / | / | / | / | . | /
CCCn1c(SCC(=O)Nc2sc(C)c(C)c2C#N)nnc1C(C)C | . | . | . | / | / | ?
Cc1ccc(N(CCC(=O)Nc2nnc(C3CC3)s2)S(=O)(=O)c2ccccc2)cc1 | / | / | . | . | . | ?
CCOC(=O)N1CCC(NC(=O)C2CCCN(S(=O)(=O)c3ccc4c(c3)oc(=O)n4C)C2)CC1 (stereo not drawn) | . | . | . | . | . | -89.9
Clc1ccc(-n2ncc3c(NCc4ccco4)ncnc32)cc1 | . | . | . | . | . | .
COc1ccc(O)c(C(=O)c2cnc3c(c2)c(=O)[nH]c(=O)n3C)c1 | / | / | . | 28µM | . | .
CNc1ccc(Br)cc(C(=O)/C=C/c2ccc3c(c2)OCO3)c1=O | ? | . | ? | 16µM | . | .
CCN(c1ccccc1)c1nc2ccsc2c(=O)s1 | .[2.29 µM] | . | . | . | . | ?
O=C(Oc1oc(-c2ccco2)nc1C=Nc1ccccc1)c1ccoc1 | . | . | . | 5µM | . | ?
N=C1C(c2nc3ccccc3c(=O)[nH]2)=C(O)CN1CCO | . | . | . | ? | . | .
CCCC(=O)OCC(=O)NCc1ccc(Cl)cc1 | / | / | / | / | . | /
CC(NCc1ccc(-c2ccccc2)cc1)C(O)c1ccccc1 (stereo not drawn) | / | / | . | . | . | -118
SMILES | ALOX15B inhib | IMPase inh | 12-hLO inh | HPGD block | IMPase Li inh | PNC assembly inh
O=C(ON=C1CCN(S(=O)(=O)c2ccccc2)CC1)c1ccc(F)cc1 | / | . | . | . | . | -100.0
O=C(Nc1ccc(-c2cn3ccsc3n2)cc1)C1CCCC1 | . | . | . | 14µM | . | .
Cc1ccc(/C=N/c2sc3c(c2C#N)CCC3)o1 | . | . | . | 16µM | . | .
COc1ccc(Cc2ccc(OC)c(N)c2)cc1N | . | . | . | . | . | ?
CSc1nc2sc3c(c2c(=O)n1C)CCCC3 | . | . | . | . | . | -87
COc1cccc2cc(C(=O)N3CCN(C45CC6CC(CC(C6)C4)C5)CC3)c(=O)oc12 | .[2.29 µM] | . | . | . | . | ?
O=C(CSc1nc2ccccc2n1S(=O)(=O)c1ccccc1)N1CCCCC1 | . | . | . | 1.8µM | . | .
CCC(C)NC(=O)c1nc2c(nnn2Cc2ccccc2Cl)c(=O)[nH]1 (stereo not drawn) | / | / | / | / | . | /
O=C(/C=C/c1cccc([N+](=O)[O-])c1)Nc1cccc(NC(=O)c2cccs2)c1 | / | / | . | . | . | ?
O=c1oc2ccccc2cc1-c1ccc(O)cc1 | / | / | . | ? | . | .

Bioassay records: PubChem BioAssay, National Center for Advancing Translational Sciences (NCATS)
